Among the test systems are SR leukemia; RPMI-8226 leukemia; OVCAR-8 ovarian; OVCAR-5 ovarian; OVCAR-4 ovarian; SK-OV-3 ovarian; IGROV1 ovarian; OVCAR-3 ovarian; HS 578T breast; NCI/ADR-RES ovarian; T-47D breast; BT-549 breast; MDA-MB-435 melanoma; SW-620 colon; MCF7 breast; HCT-116 colon; HCC-2998 colon; KM12 colon.
Holding throughout (assay): NCI-60 one-dose screen, 48 h (100 = growth as untreated, 0 = no growth, -100 = all killed)
What all share (conditions): 10 µM unless noted

Values joined by “and” are separate entries in the source; they are usually repeats but may differ in a detail not shown here. Equal values may be shown once. The panel holds about 83,000 compounds, 20% with a hit somewhere; the sample as a whole holds those more often.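 Method: cells in 96-well plates; compound added at one concentration; 48 h incubation; percent growth measured; values under 10 scored active.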 Active and inactive are the calls of the source.

As for `CC(=O)OC[C@]12CCC(C)(C)C=C1[C@H]1CC[C@@H]3[C@@]4(C)CCCNC(C)(C)[C@@H]4CC[C@@]3(C)[C@]1(C)CC2`, the growth was 13.7% (inactive) in the assay on SR leukemia; -4.32% (active) in the assay on RPMI-8226 leukemia; 71.9% (inactive) in the assay on OVCAR-8 ovarian; 96.7% (inactive) with OVCAR-5 ovarian; 41.8% (inactive) in the assay with OVCAR-4 ovarian; 90.5% (inactive) in the assay on SK-OV-3 ovarian. Besides, the growth in the assay with IGROV1 ovarian was 43.6% (inactive); with OVCAR-3 ovarian, 30.7% (inactive); with HS 578T breast, 92.5% (inactive); in the assay with NCI/ADR-RES ovarian it was 104% (inactive); in the assay with T-47D breast, 51.8% (inactive); with BT-549 breast it was 63.8% (inactive). In addition, the growth in the assay on MDA-MB-435 melanoma was 29.7% (inactive); in the assay on SW-620 colon, 49.9% (inactive); in the assay on MCF7 breast it was 46.6% (inactive); in the assay on HCT-116 colon it was 34.1% (inactive); in the assay on HCC-2998 colon it was 49% (inactive); with KM12 colon, 25.5% (inactive).
For the compound `COc1ccc2nc3cc(Cl)ccc3c(NCCCNCCC(C)O)c2c1` (stereo unspecified), the growth in the assay on SR leukemia is -37.3% (active); in the assay with RPMI-8226 leukemia, -19.8% (active); in the assay with OVCAR-8 ovarian, 0.828% (active); in the assay with OVCAR-5 ovarian it was -18.8% (active); with OVCAR-4 ovarian, -28.9% (active); in the assay on SK-OV-3 ovarian, 3.74% (active). The growth in the assay on IGROV1 ovarian was -10.7% (active); in the assay on OVCAR-3 ovarian, -38.2% (active); in the assay on HS 578T breast, 0.958% (active); in the assay with NCI/ADR-RES ovarian, 43.7% (inactive); in the assay with T-47D breast, 4.09% (active); with BT-549 breast, -1.95% (active). Moreover, the growth with MDA-MB-435 melanoma is -86.3% (active); with SW-620 colon it was -22.2% (active); with MCF7 breast it was -0.546% (active); with HCT-116 colon it was -49.9% (active); in the assay on HCC-2998 colon, -60.9% (active); with KM12 colon, -20% (active).
Turning to `O=C1/C(=C/c2ccccc2[N+](=O)[O-])Cc2ccccc21`, the growth in the assay with SR leukemia was 3.7% (active) and 11.5% (inactive); in the assay with RPMI-8226 leukemia, -5.97% (active) and 3.37% (active); with OVCAR-8 ovarian it was 0.344% (active) and 59.9% (inactive); with OVCAR-5 ovarian, -1.63% (active) and 12.7% (inactive); in the assay on OVCAR-4 ovarian it was -36.5% (active) and -39.5% (active); in the assay with SK-OV-3 ovarian it was 70.4% (inactive) and 95.2% (inactive). In addition, the growth in the assay with IGROV1 ovarian was -10.6% (active) and 17.3% (inactive); with OVCAR-3 ovarian it was -23.8% (active) and -50.2% (active); in the assay on HS 578T breast, 32.3% (inactive) and 71.2% (inactive); in the assay with NCI/ADR-RES ovarian, -47.5% (active); in the assay on T-47D breast, 1.93% (active) and 64% (inactive); with BT-549 breast, 19.4% (inactive) and 27.3% (inactive). Also, the growth in the assay on MDA-MB-435 melanoma is 28.4% (inactive) and 36.3% (inactive); in the assay with SW-620 colon it was -56.2% (active) and -45.4% (active); with MCF7 breast, 9.87% (active) and 13% (inactive); in the assay on HCT-116 colon, -76.6% (active) and -25.5% (active); in the assay with HCC-2998 colon it was 85% (inactive) and 106% (inactive); in the assay on KM12 colon, 52% (inactive) and 32.2% (inactive).
Take `Cc1c(C(C)(C)O)cn2ncnc(Oc3ccc(NC(=O)Nc4ccc(Cl)c(C(F)(F)F)c4)cc3)c12`: the growth was -3.12% (active) in the assay with SR leukemia; 37% (inactive) with RPMI-8226 leukemia; 49.1% (inactive) in the assay with OVCAR-8 ovarian; 100% (inactive) with OVCAR-5 ovarian; 21% (inactive) in the assay on OVCAR-4 ovarian; 83.9% (inactive) in the assay with SK-OV-3 ovarian. The growth was 37.6% (inactive) in the assay on IGROV1 ovarian; 26.2% (inactive) in the assay on OVCAR-3 ovarian; 49.4% (inactive) in the assay on HS 578T breast; 64% (inactive) with NCI/ADR-RES ovarian; 21.8% (inactive) in the assay with T-47D breast; 58% (inactive) in the assay with BT-549 breast. Moreover, the growth is 37.4% (inactive) with MDA-MB-435 melanoma; 62% (inactive) in the assay on SW-620 colon; 25.2% (inactive) in the assay on MCF7 breast; 28.6% (inactive) in the assay with HCT-116 colon; 85.7% (inactive) with HCC-2998 colon; 24.8% (inactive) in the assay with KM12 colon.
Regarding `Cc1ccc(-c2nc3nc(-c4ccccc4)nc(N4CCN(S(=O)(=O)c5ccccc5)CC4)c3o2)cc1`, the growth with SR leukemia is 104% (inactive); with RPMI-8226 leukemia, 105% (inactive); with OVCAR-8 ovarian, 75.5% (inactive); with OVCAR-5 ovarian it was 99% (inactive); in the assay with OVCAR-4 ovarian it was 99.6% (inactive); in the assay with SK-OV-3 ovarian, 77.4% (inactive). For the same compound, the growth is 89.2% (inactive) with IGROV1 ovarian; 93% (inactive) in the assay with OVCAR-3 ovarian; 43.1% (inactive) in the assay with HS 578T breast; 85.7% (inactive) in the assay on NCI/ADR-RES ovarian; 94.5% (inactive) in the assay on T-47D breast; 64.5% (inactive) in the assay with BT-549 breast. Besides, the growth with MDA-MB-435 melanoma was 95.7% (inactive); with SW-620 colon, 92.9% (inactive); with MCF7 breast it was 92.7% (inactive); in the assay with HCT-116 colon, 65.2% (inactive); in the assay on HCC-2998 colon, 102% (inactive); in the assay with KM12 colon, 104% (inactive).
Turning to `CCOc1nc(-c2ccccc2)cc2c(O)c(C(=O)N/N=C/c3ccc(N(C)C)cc3)[nH]c(=O)c12`, the growth with SR leukemia is 101% (inactive); in the assay on RPMI-8226 leukemia, 102% (inactive); with OVCAR-8 ovarian, 115% (inactive); in the assay on OVCAR-5 ovarian, 115% (inactive); in the assay with OVCAR-4 ovarian, 148% (inactive); in the assay with SK-OV-3 ovarian it was 197% (inactive). Besides, the growth with IGROV1 ovarian was 15.7% (inactive); with OVCAR-3 ovarian, 111% (inactive); in the assay on HS 578T breast, 94.1% (inactive); in the assay on NCI/ADR-RES ovarian it was 105% (inactive); in the assay with T-47D breast it was 218% (inactive); with BT-549 breast, 125% (inactive). For the same compound, the growth in the assay on MDA-MB-435 melanoma was 118% (inactive); in the assay with SW-620 colon, 97.8% (inactive); in the assay on MCF7 breast, 92.9% (inactive); with HCT-116 colon it was 112% (inactive); in the assay on HCC-2998 colon, -14.8% (active); in the assay with KM12 colon, 109% (inactive).
Regarding `CCN(C(=O)N1CCN(c2cc3c(cc2F)c(=O)c(C(=O)O)cn3C2CC2)CC1)c1nc(-c2ccccc2)cs1`, the growth in the assay on SR leukemia is 10% (inactive); in the assay with RPMI-8226 leukemia, 12.5% (inactive); with OVCAR-8 ovarian, 30.2% (inactive); with OVCAR-5 ovarian it was 35.7% (inactive); in the assay with OVCAR-4 ovarian, 55.5% (inactive); in the assay with SK-OV-3 ovarian, 63.8% (inactive). Moreover, the growth with IGROV1 ovarian is 12.5% (inactive); in the assay on OVCAR-3 ovarian, 15.9% (inactive); with HS 578T breast, 18.2% (inactive); in the assay with NCI/ADR-RES ovarian, 22.4% (inactive); in the assay with T-47D breast, 55.4% (inactive); with BT-549 breast, -9.57% (active). For the same compound, the growth in the assay with MDA-MB-435 melanoma is 27.3% (inactive); in the assay on SW-620 colon it was 23.3% (inactive); in the assay with MCF7 breast, 14.9% (inactive); in the assay on HCT-116 colon, 6.31% (active); with HCC-2998 colon, 21% (inactive); in the assay with KM12 colon, 21.1% (inactive).

The record behind these values is PubChem BioAssay (NCI).
